Results taken from PubChem BioAssay (EPA / NIEHS).
Several values for one entry are separate records, joined by “and”; a condition that tells them apart may be missing. Equal values may be shown once. Inconclusive results are not listed. Activity calls are given as the source filed them. Rule for the calls: active = hit-call score of the fitted dose curve at least 0.9, where 1 is the maximum; inconclusive = response in the unintended direction; inactive = score below 0.9.

Key:
[1] = ACEA_AR_agonist_AUC_viability: ACEA Biosciences xCELLigence Real-Time Cell Analysis on Androgen Receptor Agonism for Viability (AID 2283775);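 for AC50: viability read 80 hours after compound addition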
In short: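 Read-out is area under the impedance curve at 80 h post-dose in 22Rv1 cells, with DMSO as baseline and signal loss taken as reduced viability. Compounds ran in duplicate from 100 uM final.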

[2] = ACEA_AR_antagonist_AUC_viability: ACEA Biosciences xCELLigence Real-Time Cell Analysis on Androgen Receptor Antagonism for Viability (AID 2283776);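 note: 22Rv1 human prostate cancer cells growing on impedance electrode plates; area under impedance growth curve at 80 h after dosing as viability; hits lower the growth signal relative to DMSO meaning cytotoxicity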
In short: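 Viability endpoint from label-free cell-index monitoring: 22Rv1 cultures treated with an eight-point 1:4 dilution series starting at 100 uM final, AUC at 80 h fitted against DMSO.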

[3] = ACEA_ER_AUC_viability: ACEA Biosciences xCELLigence Real-Time Cell Analysis on Estrogen Receptor Agonism for Viability (AID 2283782);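 note: continuous compound exposure with impedance area under curve over 80 h; hit means loss of impedance signal meaning reduced cell growth or viability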
In short: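 T-47D human breast cells in phenol red-free RPMI1640 with 10% charcoal-stripped FBS were dosed with an 8-point 1:4 dilution series from 100 uM top final concentration, in duplicate. Impedance-based growth was followed for 80 h; AUC analysed versus DMSO.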

AR (gene 367) [4] = biological target: AR (gene 367) (UniProt P10275); test: ACEA_AR_agonist_80hr: ACEA Biosciences xCELLigence Real-Time Cell Analysis on Androgen Receptor Agonism for Proliferation (AID 2283783);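 note: hits increase impedance growth signal above DMSO baseline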
In short: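 22Rv1 human prostate cancer cells were seeded after preconditioning in assay medium and monitored overnight, then dosed in an eight-point 1:4 dilution series from 100 uM (≤0.5% DMSO). Impedance-based growth was read at 80 h, gain-of-signal versus DMSO.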

AR (gene 367) [5] = biological target: AR (gene 367) (UniProt P10275); test: ACEA_AR_antagonist_80hr: ACEA Biosciences xCELLigence Real-Time Cell Analysis on Androgen Receptor Antagonism for Proliferation (AID 2283787);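 note: hits lower the impedance growth signal relative to DMSO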
In short: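 Impedance readout (RT-CES), 80 h post-dose; loss-of-signal vs DMSO baseline. 22Rv1 cells in assay medium. Compounds: 8-pt 1:4 series, max 100 uM final, up to 0.5% DMSO; n = 2.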

[6] = STM_H9_NormalizedViability: Cytotoxicity Assessment at 120 hours in the Stemina devTOX quickPredict H9 human embryonic stem cell (hESC)-based Assay (AID 2283784)
In short: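 Chemicals are tested blinded on H9 human embryonic stem cells in the pluripotent state, with medium exchanged daily. After background correction, fluorescence from CellTiter-Fluor is scaled against 0.1% DMSO wells, and decreases are scored.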

Sequence of AR (gene 367) (P10275 whole entry, looked up): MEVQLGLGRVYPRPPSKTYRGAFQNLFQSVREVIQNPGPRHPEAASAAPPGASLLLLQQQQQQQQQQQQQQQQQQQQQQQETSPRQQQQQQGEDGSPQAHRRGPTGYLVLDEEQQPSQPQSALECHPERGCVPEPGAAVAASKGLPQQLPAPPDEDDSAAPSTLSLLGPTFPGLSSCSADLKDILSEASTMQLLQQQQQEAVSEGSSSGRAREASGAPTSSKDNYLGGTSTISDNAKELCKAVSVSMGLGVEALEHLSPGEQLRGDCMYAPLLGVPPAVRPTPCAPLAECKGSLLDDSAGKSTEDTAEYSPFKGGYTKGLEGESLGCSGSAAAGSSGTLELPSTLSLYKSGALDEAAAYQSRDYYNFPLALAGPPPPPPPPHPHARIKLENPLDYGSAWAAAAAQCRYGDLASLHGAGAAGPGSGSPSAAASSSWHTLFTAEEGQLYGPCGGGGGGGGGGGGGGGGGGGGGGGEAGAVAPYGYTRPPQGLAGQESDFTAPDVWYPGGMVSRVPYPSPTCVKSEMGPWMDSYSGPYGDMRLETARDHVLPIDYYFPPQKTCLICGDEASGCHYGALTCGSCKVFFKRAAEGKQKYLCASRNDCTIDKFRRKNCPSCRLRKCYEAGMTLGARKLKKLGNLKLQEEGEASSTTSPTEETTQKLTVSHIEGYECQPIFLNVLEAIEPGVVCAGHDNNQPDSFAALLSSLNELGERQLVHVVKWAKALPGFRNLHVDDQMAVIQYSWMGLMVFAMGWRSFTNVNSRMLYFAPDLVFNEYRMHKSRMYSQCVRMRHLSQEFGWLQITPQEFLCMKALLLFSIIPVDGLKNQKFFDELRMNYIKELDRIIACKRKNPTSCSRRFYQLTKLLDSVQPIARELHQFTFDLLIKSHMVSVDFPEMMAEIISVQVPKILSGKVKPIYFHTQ

ClC1=C(Cl)C2(Cl)C3C(Cl)C(Cl)CC3C1(Cl)C2(Cl)Cl (stereo unspecified)
AC50 [1]: 11.9 µM (active)
AC50 [2]: 13.6 µM (active)
AC50 [3]: 91.7 µM (active)
outcome (AR (gene 367) [4]): inactive
AC50 (AR (gene 367) [5]): 5.06 µM (active)

CCOC(=O)c1ccccc1N
outcome [1]: inactive

CCCCN(CCCC)SN(C)C(=O)Oc1cccc2c1OC(C)(C)C2
AC50 [1]: 57.4 µM (active)
AC50 [2]: 49.2 µM (active)
AC50 [3]: 79.2 µM (active)

OCC1CO1 (stereo unspecified)
outcome [1]: inactive
outcome [2]: inactive

CSC(C)(C)C=NO
outcome [1]: inactive
outcome [2]: inactive
outcome [3]: inactive

CCCCc1ccc(O)cc1
outcome [1]: inactive
AC50 [2]: 8.13 µM (active)
AC50 [3]: 82.5 µM (active)

O=P(OCC(Br)CBr)(OCC(Br)CBr)OCC(Br)CBr (stereo unspecified)
AC50 [1]: 23.3 µM (active)
outcome [2]: inactive
outcome [3]: inactive
outcome (AR (gene 367) [4]): inactive
outcome (AR (gene 367) [5]): inactive

CCCCCCCc1ccc(O)cc1
AC50 [1]: 29.2 µM (active)
AC50 [2]: 50 µM (active)
AC50 [3]: 28 µM (active) and 26.6 µM (active) and 27.7 µM (active)
outcome (AR (gene 367) [4]): inactive
AC50 (AR (gene 367) [5]): 50 µM (active)

Cc1cccc(N)c1
outcome [1]: inactive
outcome [2]: inactive

ClC(Cl)(Cl)c1ccccc1
outcome [1]: inactive
outcome [2]: inactive

ClC(Cl)c1ccccc1
outcome [1]: inactive
outcome [2]: inactive

CCCN(CCC)c1c([N+](=O)[O-])cc(C(C)C)cc1[N+](=O)[O-]
AC50 [1]: 45.2 µM (active)
AC50 [2]: 58.7 µM (active)
AC50 [3]: 87.3 µM (active)

Nc1cc2c3c(c1)C(c1ccccc1)=N[C@@H](NC(=O)c1cccnc1)C(=O)N3CC2
outcome [1]: inactive
outcome [2]: inactive
outcome [3]: inactive

O=S(=O)(c1ccc(O)cc1)c1ccc(O)cc1
outcome [1]: inactive

c1ccc2c(c1)Nc1ccccc1S2
outcome [1]: inactive
AC50 [2]: 21.7 µM (active)
outcome [3]: inactive
outcome [6]: inactive

CCCCOCCOP(=O)(OCCOCCCC)OCCOCCCC
outcome [1]: inactive
outcome [2]: inactive

CCCCN(CCCC)N=O
outcome [1]: inactive
outcome [2]: inactive
outcome [3]: inactive

O=[N+]([O-])c1ccccc1
outcome [1]: inactive
outcome [2]: inactive
